# Results taken from PubChem BioAssay (NCATS).
# Records with an inconclusive call do not appear. A call without a number means that no potency is given here. A number with no mark means an inactive call. Calls of active or inactive are those of the source. Calls follow the shape of the dose curve; as a rule, active = well fitted curve in the direction sought with a large enough effect; inconclusive = small, poorly fitted or top-dose-only effect, or another doubt; inactive = no such curve, though single readings can be large; an effect the other way counts as inactive or inconclusive.
# Key:
# Hek293T = experiment: Primary qHTS to identify gynecologic anti-cancer compounds using libraries of approved drugs and bioactive compounds (AID 1345084); conditions: Gynecologic cancer cell panel viability, ATPlite luminescence, 48 h, control line for the selectivity index; series mostly up to 57.5 µM; also: nearly all actives have a fitted effect of over 55% in size
# Method in brief: (§1)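 Cells, 1,000 per well, plated 16 h, then exposed 48 h at 37 C to compounds. Viability by ATPlite luminescence after 15 min at room temperature.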
# JEG-3 = experiment: as above; conditions: Gynecologic cancer cell panel viability, ATPlite luminescence, 48 h; series mostly up to 57.5 µM
# Method in brief: as §1
# OV90 = experiment: as above; conditions: Gynecologic cancer cell panel viability, ATPlite luminescence, 48 h; series mostly up to 57.5 µM
# Method in brief: as §1
# PA-1 = experiment: as above; conditions: Gynecologic cancer cell panel viability, ATPlite luminescence, 48 h; series mostly up to 57.5 µM
# Method in brief: as §1
# SKOV3 = experiment: as above; conditions: Gynecologic cancer cell panel viability, ATPlite luminescence, 48 h; series mostly up to 57.5 µM
# Method in brief: as §1
# Tov-21-G = experiment: as above; conditions: Gynecologic cancer cell panel viability, ATPlite luminescence, 48 h; series mostly up to 57.5 µM
# Method in brief: as §1
# Tov112D = experiment: as above; conditions: Gynecologic cancer cell panel viability, ATPlite luminescence, 48 h; series mostly up to 57.5 µM
# Method in brief: as §1
# [1] = Drug repurposing screens with cells derived from glioblastoma tumor samples (AID 1345199); conditions: GBM patient neurospheres viability, ATP luminescence, 48 h; also: nearly all actives have a fitted effect of over 40% in size
# Method in brief: (§2)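 Four patient lines of CD133+ GBM neurospheres were screened at several concentrations; hits were retested in those lines plus three slower-growing GBM lines, using 48-hour treatment and ATP-based viability.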
# astro = experiment: as above; conditions: viability, ATP luminescence, 48 h; series mostly up to 45.9 µM
# Method in brief: as §2
# [2] = at 45.9 µM (top of the series), tumour line B
# [3] = at 45.9 µM (top of the series), tumour line D
# [4] = at 46 µM (top of the series), tumour line A
# [5] = at 46.1 µM (top of the series), tumour line C
# Potency is read from the fitted curve at half-maximal effect.
SMILES,Potency (Hek293T),Potency (JEG-3),Potency (OV90),Potency (PA-1),Potency (SKOV3),Potency (Tov-21-G),Potency (Tov112D),"activity, negative = cell killing [1, 2]","activity, negative = cell killing [1, 3]","activity, negative = cell killing [1, 4]","activity, negative = cell killing [1, 5]",Potency (astro),Potency ([1]; tumour line A)
CN1C(=O)CC(C)(c2ccccc2)C1=O (centres undefined),inactive,inactive,inactive,inactive,inactive,inactive,inactive,-1.54%,0.352%,-33.9%,-2.82%,inactive,–
O=C(OCC(COC(=O)c1cccnc1)(COC(=O)c1cccnc1)COC(=O)c1cccnc1)c1cccnc1,inactive,inactive,inactive,inactive,inactive,inactive,inactive,-3.98%,3.04%,–,-10.2%,inactive,14.1 µM (active)
O=C1CC(c2ccc(Cl)cc2)CC(=O)N1,inactive,inactive,inactive,inactive,inactive,inactive,inactive,–,–,–,–,–,–
CCOc1ccc(NS(=O)(=O)c2ccc(N)cc2)nn1,inactive,inactive,inactive,inactive,inactive,inactive,inactive,-20.8%,5.52%,-27.9%,9.99%,inactive,–
CCCC(=O)Nc1ccc(O)c(C(C)=O)c1,inactive,inactive,inactive,inactive,inactive,inactive,inactive,–,–,–,–,–,–
CCN1CCN(C(=O)N[C@@H](C(=O)N[C@@H]2C(=O)N3[C@@H]2SC(C)(C)[C@H]3C(=O)O)c2ccccc2)C(=O)C1=O,inactive,inactive,inactive,inactive,inactive,inactive,inactive,-6.11%,-1.23%,-24%,3.83%,inactive,–
Nc1nnnn1-c1ccccc1,inactive,inactive,inactive,inactive,inactive,inactive,inactive,-11.1%,-15.7%,-29.5%,12.1%,inactive,–
O=C1OC2(c3ccccc31)c1cc(I)c(O)c(I)c1Oc1c2cc(I)c(O)c1I,inactive,inactive,inactive,inactive,inactive,inactive,inactive,-23.6%,–,–,–,–,11.2 µM (active)
c1ccc2c(c1)CCc1ccccc1N2,inactive,inactive,inactive,inactive,22.4 µM (active),inactive,inactive,–,–,–,–,–,–
CCn1ccc(NS(=O)(=O)c2ccc(N)cc2)nc1=O,inactive,inactive,inactive,inactive,inactive,inactive,inactive,–,–,–,–,–,–
Nc1c[n+](N2CCOCC2)no1,inactive,inactive,inactive,inactive,inactive,inactive,inactive,3.67%,-1.79%,-15.9%,-4.45%,inactive,–
CC(C)(C)c1nnc(NS(=O)(=O)c2ccccc2)s1,inactive,inactive,inactive,inactive,inactive,inactive,inactive,-2.48%,-22.3%,-25.7%,-15.6%,inactive,–
Cc1cccc(C)c1NC(=O)c1cc(S(N)(=O)=O)c(Cl)cc1O,inactive,inactive,inactive,inactive,inactive,inactive,inactive,-11.2%,-8.64%,–,-16.5%,inactive,35.5 µM (active)
CC(C)NCCCC1(C(N)=O)c2ccccc2-c2ccccc21,inactive,inactive,inactive,inactive,inactive,inactive,inactive,–,–,–,–,–,–
CCOC(=O)OCC/C(SC(=O)OCC)=C(\C)N(C=O)Cc1cnc(C)nc1N,inactive,inactive,inactive,inactive,inactive,inactive,inactive,-4.41%,-10.3%,-26%,-10.1%,inactive,–
CN(C)C(=O)CNC(=O)Cc1ccccc1,inactive,inactive,inactive,inactive,inactive,inactive,inactive,-9.58%,-2.49%,-22.3%,4.09%,inactive,–
O=C(O)c1[nH]n(-c2ccc(S(=O)(=O)O)cc2)c(=O)c1N=Nc1ccc(S(=O)(=O)O)cc1,inactive,inactive,inactive,inactive,inactive,inactive,inactive,1.15%,-22.4%,–,-16.3%,inactive,28.2 µM (active)
CC(C)OP(=O)(CP(=O)(OC(C)C)OC(C)C)OC(C)C,inactive,inactive,inactive,inactive,inactive,inactive,inactive,–,–,–,–,–,–
CSc1ccc(/C=C2/C(C)=C(CC(=O)O)c3cc(F)ccc32)cc1,inactive,inactive,inactive,inactive,inactive,inactive,inactive,-6.37%,-11.2%,-24%,-7.45%,–,–
